Bioassay records from PubChem.
GAA850 FXN act = increases GAA850 frataxin promoter reporter activity. HEK293 lucGAA850 FXN promoter luciferase reporter, 24 h; percent of 10 µM SAHA response. activation, % at 6 µM. hit rate 0.56% among 360,000;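 active = activation above the average of all compounds screened plus 3 SD, cutoff fixed separately per campaign, cut at about 7.5% in these data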
AHR activator = human AHR activation. AHR-responsive luciferase reporter cells, luminescence. hit rate 2.5% among 320,000. activation, % at 5 µM. AID 2796; in the data active = activation above about 47%
HSF1 inhib = HSF1 inhibition; hit rate 0.77% among 300,000; activity change, negative = inhibition, % at 7.5 µM (by protocol); NIH3T3-HGL HSE-luciferase, MG132-induced, luminescence 8 h; hits give low values; AID 2098;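 active = more than half of replicate wells show activity change below -50%, luminescence cut by over half; inconclusive = some wells, but at most half, below -50%; inactive = no replicate well below -50%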;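 note: luciferase reports HSF-1 transcriptional activity via heat shock element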
HSF1 activator = increases HSF-1 driven luciferase reporter signal; activation, % at 9 µM; NIH3T3-HGL HSF-1 luciferase reporter, MG132, 8 h; 100% = twice DMSO control signal; hit rate 1.7% among 300,000;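 active = mean replicate activation of at least 50% with a set share of replicates each reaching 50%; inconclusive = only one of those two conditions met; inactive = mean below 50% and too few replicates reaching it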
AHR act cf = human AHR activation, confirmation; shares compounds with AHR activator; human cells, AHR-responsive luciferase reporter, luminescence; activation, % at 9 µM; hit rate 87% among 2,300; AID 2845; in the data active = activation above about 49%;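 note: HepG2 hepatoma cells carrying a DRE-driven firefly luciferase reporter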
PXR counter = counter-screen for AHR activators: human PXR activators | shares compounds with AHR activator | cell-based PXR reporter, luciferase luminescence | activation, % at 11.6 µM | hit rate 88% among 2,300 | AID 434939; in the data active = activation above about 11%;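 note: human hepatoma DPX-2 cells expressing full-length human PXR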
Target sequence (O75469 whole entry, looked up): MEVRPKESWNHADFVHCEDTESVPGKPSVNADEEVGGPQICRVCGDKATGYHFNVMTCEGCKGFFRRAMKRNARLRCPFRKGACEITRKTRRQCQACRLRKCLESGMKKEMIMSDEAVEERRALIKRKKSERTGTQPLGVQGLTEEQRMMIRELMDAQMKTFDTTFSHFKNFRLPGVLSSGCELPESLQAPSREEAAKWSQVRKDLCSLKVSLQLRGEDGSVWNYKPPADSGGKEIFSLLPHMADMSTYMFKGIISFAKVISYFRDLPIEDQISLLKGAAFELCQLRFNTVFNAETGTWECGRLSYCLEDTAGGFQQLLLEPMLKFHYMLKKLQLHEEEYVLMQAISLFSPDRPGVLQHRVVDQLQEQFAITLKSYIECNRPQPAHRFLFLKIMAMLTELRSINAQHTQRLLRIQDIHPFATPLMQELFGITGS
Hits are given with their value; n = inactive; u = inconclusive; x = no result shown. Hits are enriched below; roughly 4.6% of the tested compounds scored in any of these assays.

SMILES	GAA850 FXN act	AHR activator	HSF1 inhib	HSF1 activator	AHR act cf	PXR counter
Cn1nc(C(=O)Nc2nc3ccccc3[nH]2)c2ccccc2c1=O	n	98	n	n	73	19
CCOC(=O)c1c(CN2CCN(Cc3ccccc3)CC2)n(C)c2cc(Br)c(OC)cc12	n	n	n	n	x	x
Nc1ccc2nn(-c3ccc(F)cc3)nc2c1	n	106	n	n	n	14
COC(=O)CN(C(=S)Nc1ccc(F)cc1)C1CC(=O)N(c2ccc(OC)cc2)C1=O (stereo unspecified)	n	n	n	n	x	x
O=C(N=Nc1c(O)[nH]c2ccccc12)c1ccc2c(c1)OCO2	n	95	n	n	65	21
O=C(NC1CCCCC1)C(c1ccccc1)N1CCc2ccccc21 (stereo unspecified)	n	n	n	n	x	x
CCOc1ccc2[nH]c3c(NCC(C)C)ncnc3c2c1	n	100	n	n	101	49
CS(=O)(=O)c1ccc(NC(=O)c2cccc(-n3cnnn3)c2)cc1	n	n	x	x	x	x
Cc1ccc(C(=O)NCC(=O)N2CCC3(CC2)NCCc2[nH]cnc23)cc1C	n	n	n	n	x	x
CCCCn1c(N)c(N(CCOC)C(=O)C2CC(=O)N(Cc3ccc(C)cc3)C2)c(=O)[nH]c1=O (stereo unspecified)	n	n	n	n	x	x
CCCCOC(=O)CSc1nnc(-c2ccc(Cl)cc2Cl)o1	n	n	n	n	x	x
O=C(/C=C/c1ccccc1)c1ccc2c(c1)OCCCCO2	n	n	n	n	x	x
COc1ccc(C(=O)/C=C2/C(=O)Nc3ccccc32)cc1	n	x	n	n	x	x
COCCn1c(C)cc(/C=C2/NC(=O)N(c3cccc(Cl)c3)C2=O)c1C	n	122	u	n	n	74
COc1cccc(NC(=O)NCCC2=CCCCC2)c1	n	n	n	n	x	x
Cc1ccccc1OCC(=O)Nc1ccc(N2CCN(S(C)(=O)=O)CC2)cc1	n	n	n	n	x	x
CC(NC(=O)c1c(F)cccc1Cl)c1ccc(-n2ccnc2)cc1 (stereo unspecified)	n	127	n	n	64	19
COc1ccnc(Oc2ccc(F)cc2)c1C(=O)N/C=N/OCc1ccc(F)cc1Cl	n	n	n	n	x	x
COC(=O)c1c(C)[nH]c(C(=O)OCc2ccc(F)cc2)c1C	n	n	n	n	x	x
CCOc1ccc(/C=C/C(=O)c2c(O)cc(C)oc2=O)cc1	n	83	n	n	n	16
NC(=S)N/N=C\c1ccccc1OCc1ccccc1	n	n	n	n	x	x
COCCNc1nc(C)cc(-c2cc(C(=O)NCc3ccccc3)on2)n1	n	n	n	n	x	x
CC(=O)/C(N=Nc1ccc2c(c1)OCO2)=C(\C)O	n	112	n	n	95	n
CCCc1ccc(-c2c(C)sc(N)c2C#N)cc1	n	97	n	n	104	13
O=C(CCC(=O)NNc1nc2ccccc2c2nc(-c3ccccc3)nn12)NCCCN1CCOCC1	n	84	n	n	91	16
SMILES	GAA850 FXN act	AHR activator	HSF1 inhib	HSF1 activator	AHR act cf	PXR counter
CCOC(=O)C1=C(C)OC(N)=C(C#N)C1c1cccc(C)c1 (stereo unspecified)	n	n	n	n	x	x
Cc1ccc(-c2[nH]c(-c3ccc(Cl)cc3)nc2SCC(=O)NCC2CCCO2)cc1 (stereo unspecified)	n	108	n	n	84	86
C=CCn1cc(/C=N/NC(=O)COc2cccc3cccnc23)c2ccccc21	n	82	n	n	n	38
Nc1nc(CSc2ncccn2)nc(Nc2ccccc2)n1	n	n	n	n	x	x
Cc1cccc(N2C(=O)CN=C2Nc2nc(C)cc(C)n2)c1	n	92	n	n	82	25
Cc1cc(C)c(C#N)c(Nc2ccccc2)n1	n	n	n	n	x	x
Cc1ccc(C(=O)Nc2cc([N+](=O)[O-])ccc2C)cc1	n	n	n	n	x	x
CCN1CCN(C(=O)CCc2nnc(CCc3c[nH]c4ccccc34)o2)[C@@H](C)C1=O	n	n	n	n	x	x
CC(C)Cn1c(SCC(=O)NCc2ccco2)nnc1-c1ccncc1	n	n	n	n	x	x
Cc1cc(Br)c(S(=O)(=O)NCc2ccncc2)cc1C	n	n	n	n	x	x
NC(=O)c1c(NC(=O)c2ccccc2F)sc2c1CCCC2	n	205	n	75	104	28
COc1ccc(Nc2nc(C)cc(C)c2C#N)cc1OC	n	114	u	n	59	20
Cc1cc(C(=O)Nc2cc(C)on2)on1	n	n	n	n	x	x
O=C(Nc1ccc(Cl)cc1)[C@@H]1[C@@H]2C(=O)N(c3ccc(Cl)cc3)C(=O)[C@@H]2[C@H]2C=CC=NN21	n	98	n	n	63	13
c1ccc(-c2cc3cc4c(cc3cn2)OCO4)cc1	n	123	x	x	67	90
CCC1(c2ccc(Cl)cc2)NC(=S)N(c2ccccc2)N1 (stereo unspecified)	n	80	n	70	82	12
